Where “and” joins values, the source holds several entries; their conditions need not be identical. Equal entries are not always repeated. Records with an inconclusive call do not appear. Where a structure was tested more than once in an assay, its records may differ in their call. Calls of active or inactive are those of the source. Unless noted, calls follow the shape of the dose curve; as a rule, active = well fitted curve in the direction sought with a large enough effect in the repeat runs; inconclusive = weak or mixed curves; inactive = no such curve, though single readings can be large; an effect the other way counts as inactive or inconclusive.

The nature of experiment [1]: qHTS assay to identify small molecule antagonists of the constitutive androstane receptor (CAR) signaling pathway - cell viability counter screen (AID 1224837). Also: nearly all actives have a fitted effect of over 45% in size. Also: potency is read from the fitted curve at half-maximal effect. In short, it runs like this: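 HepG2 cells stably carrying hCAR and CYP2B6-2.2kb reporter, stimulated with 50 nM CITCO and compounds at 15 concentrations for 23 h at 37 C. Viability measured by CellTiter-Fluor fluorescence.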
(In qHTS, concentration-response curves come from the screen itself.)

Experiment [2] deals with Nuclear receptor subfamily 1 group I member 3 (Homo sapiens) (UniProt Q14994). Briefly: qHTS assay to identify small molecule antagonists of the constitutive androstane receptor (CAR) signaling pathway (AID 1224838). Also: nearly all actives have a fitted effect of over 40% in size. Also: potency is read from the fitted curve at half-maximal effect. In short, it runs like this:
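HepG2 cells stably carrying hCAR and a CYP2B6-2.2kb luciferase reporter, seeded 4 hrs before compound (15 concentrations). Stimulated with 50 nM CITCO for 24 hr at 37 C. ONE-Glo luminescence read after 30 min at room temperature.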

Experiment [3] shares this target. Briefly: qHTS assay to identify small molecule agonists of the constitutive androstane receptor (CAR) signaling pathway (AID 1224839). Also: nearly all actives have a fitted effect of over 15% in size. Also: potency is read from the fitted curve at half-maximal effect. As to activation: % is scaled to controls: 0 for no effect and ±100 for the full control effect. In short, it runs like this: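 Double-stable HepG2 cells (hCAR, CYP2B6-2.2kb) seeded 4 h before compound addition. Exposure 24 h with 0.75 uM PK11195 final. Luciferase detected by ONE-Glo.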
A short description of experiment [4]: qHTS assay to identify small molecule antagonists of the estrogen related receptor signaling pathway with the pleiotropic PPARgamma coactivator (PGC) from Tox21 10K library - cell viability counter screen (AID 1224840; active = well fitted cell-killing curve with a large enough effect in the repeat runs, not every such curve was filed as active; also: nearly all actives have a fitted effect of over 40% in size; also: potency is read from the fitted curve at half-maximal effect). The essentials:
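PGC/ERR cells (2,000/well) plated 6 h, then compound-treated for 17.5 h at 37 C. Viability measured by CellTiter-Fluor fluorescence after 30 min at 37 C, multiplexed with the pathway assay.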

The nature of experiment [5]: qHTS assay to identify small molecule agonists of the estrogen related receptor signaling pathway with the pleiotropic PPARgamma coactivator (PGC) from Tox21 10K library (AID 1224842). Also: % is scaled to controls: 0 for no effect and ±100 for the full control effect; nearly all actives have a fitted effect of over 15% in size. The essentials:
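PGC/ERR reporter cell line, 2,000 cells per well, incubated 6 h at 37 C before 23 nL compound in DMSO was added. After 18 h at 37 C, One-Glo luminescence read following 30 min at room temperature.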

The target in experiment [6] is Thyrotropin receptor (Homo sapiens) (UniProt P16473). Briefly: qHTS assay to identify small molecule agonists of the thyroid stimulating hormone receptor (TSHR) signaling pathway (AID 1224843; calls by dose curve; also: % is scaled to controls: 0 for no effect and ±100 for the full control effect; nearly all actives have a fitted effect of over 45% in size). The essentials:
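Steps: seed 800 TSHR-HEK293 cells per well; add test compound and hold 30 min at ambient temperature; dispense cAMP-d2 then anti-cAMP cryptate; incubate 1 h at ambient; measure fluorescence intensity.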

Experiment [7] in a line: qHTS assay to identify small molecule agonists of H2AX - cell viability counter screen (AID 1224847; calls by dose curve; also: top concentration of the series differs between compounds; % is scaled to controls: 0 for no effect and ±100 for the full control effect; nearly all actives have a fitted effect of over 30% in size). In short, it runs like this:
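Quantitative HTS viability measurement: CHO-K1 wild-type cells in serum (10% FBS) medium, short 3 hr drug exposure at 37C with 0.76% DMSO, CellTiter-Glo luminescent detection.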

A short description of experiment [8]: qHTS assay to identify small molecule antagonists of the estrogen related receptor (ERR) signaling pathway from Tox21 library (AID 1224848). Also: potency is read from the fitted curve at half-maximal effect; nearly all actives have a fitted effect of over 50% in size. In short, it runs like this:
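Luminescent reporter read-out (ONE-Glo) from NTP's ERR cell line after 18 h treatment at 37 C with DMSO-dissolved Tox21 compounds; cells pre-plated 6 h beforehand at 2,000 per well.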

Experiment [9] is described as follows: qHTS assay to identify small molecule agonists of the estrogen related receptor (ERR) signaling pathway from Tox21 library (AID 1224849; calls by dose curve; also: % is scaled to controls: 0 for no effect and ±100 for the full control effect; nearly all actives have a fitted effect of over 15% in size). The following applies: ERR reporter cell line, ONE-Glo luciferase, 18 h; at 92.4 µM (top of the series) unless noted. In short, it runs like this:
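ERR reporter cells (NTP line) pre-incubated 6 hours at 37 C, then exposed to compounds for 18 hours at 37 C. ONE-Glo luciferase luminescence was read after 30 minutes at room temperature.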

Experiment [10] is described as follows: qHTS RealTime-Glo MT Cell Viability Assay in HepG2 cells - 24 hour (AID 1224867). Also: % is scaled to controls: 0 for no effect and ±100 for the full control effect; nearly all actives have a fitted effect of over 50% in size. In short, it runs like this: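 Cells + NanoLuc/prosubstrate dispensed (600 cells/well) → 5 h at 37 C/5% CO2 → compounds in DMSO transferred → 40 h incubation at 37 C, luminescence read at 0, 8, 16, 24, 32, 40 h.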
Experiment [11] in a line: A CellTox Green Cytotoxicity Assay to monitor cytotoxicity in HEK293 cells - 0 hour (AID 1224869). Also: % is scaled to controls: 0 for no effect and ±100 for the full control effect; nearly all actives have a fitted effect of over 50% in size. The essentials: (§1)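 HEK293 cells, 600/well, were preincubated 5 hours and then exposed to compounds at 37 C for up to 40 hours. A cell-impermeant cyanine dye staining dead-cell DNA was read by fluorescence at 0, 8, 16, 24, 32 and 40 h time points.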
A short description of experiment [12]: qHTS RealTime-Glo MT Cell Viability Assay in HepG2 cells - 40 hour (AID 1224870). Also: % is scaled to controls: 0 for no effect and ±100 for the full control effect; nearly all actives have a fitted effect of over 50% in size. In short, it runs like this: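 HepG2 cells (600/well) mixed with RealTime-Glo MT reagent, settled 5 h at 37 C/5% CO2 before compound addition. Nonlytic NanoLuc luminescence from viable-cell prosubstrate reduction read repeatedly during 40 h treatment at 37 C.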
Experiment [13] in a line: A CellTox Green Cytotoxicity Assay to monitor cytotoxicity in HEK293 cells - 40 hour (AID 1224871). Also: nearly all actives have a fitted effect of over 45% in size. Also: potency is read from the fitted curve at half-maximal effect. In short, it runs like this:
as §1

A short description of experiment [14]: qHTS RealTime-Glo MT Cell Viability Assay in HEK293 cells - 16 hour (AID 1224872). The essentials:
(§2)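 Tox21 10K qHTS, HEK293, 600 cells/well, RealTime-Glo reagent co-dispensed with cells; 5 h preincubation, compound by pintool, 37 C, luminescence at 0–40 h.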

Experiment [15] in a line: qHTS assay to identify small molecule agonists of the constitutive androstane receptor (CAR) signaling pathway - cell viability counter screen (AID 1224836). Also: potency is read from the fitted curve at half-maximal effect; nearly all actives have a fitted effect of over 45% in size. In short, it runs like this:
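Using CellTiter-Fluor, viability of HepG2 cells harbouring hCAR and CYP2B6-2.2kb was measured following 23 h incubation with a 15-concentration compound series plus PK11195 (0.75 uM final).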

Experiment [16] can be described thus: qHTS assay to identify small molecule agonists of H2AX (AID 1224845; active = well fitted activation curve with a large enough effect in the signal ratio in the repeat runs, not every such curve was filed as active; the % refers to the signal ratio; also: % is scaled to controls: 0 for no effect and ±100 for the full control effect). In short, it runs like this:
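Wild-type CHO-K1 cells, plated overnight, exposed 3hr at 37C to 15 concentrations (0.76% DMSO final). Lysed, then HTRF anti-pH2AX (S139) cryptate and anti-H2AX-d2 antibodies, 24 hr room temperature; 665/620 nm emission read.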

Experiment [17] in a line: qHTS assay to identify small molecule agonists of the hypoxia (HIF-1) signaling pathway (AID 1224846; active = well fitted activation curve with a large enough effect in the signal ratio in the repeat runs, not every such curve was filed as active; the % refers to the signal ratio; also: % is scaled to controls: 0 for no effect and ±100 for the full control effect). The essentials:
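HRE-bla ME-180 beta-lactamase reporter cells in medium with 0.5% dialyzed FBS, pre-incubated 5 h then exposed to compounds 17 h at 37C, 5% CO2; reporter induction read with CCF4-AM FRET substrate.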

Experiment [18] in a line: qHTS RealTime-Glo MT Cell Viability Assay in HEK293 cells - 32 hour (AID 1224868). In short, it runs like this: as §2
Experiment [19] in a line: qHTS assay to identify small molecule agonists of the hypoxia (HIF-1) signaling pathway - cell viability counter screen (AID 1224844; calls by dose curve). In short, it runs like this:
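HRE-bla ME-180 cells, 2,000/well in 0.5% dialyzed FBS medium, treated 17 h at 37C with compounds. Viability read in the same wells as the bla reporter, by CellTiter-Glo luminescence after 30 min at room temperature.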

A short description of experiment [20]: qHTS assay to identify small molecule antagonists of the estrogen related receptor signaling pathway with the pleiotropic PPARgamma coactivator (PGC) from Tox21 10K library (AID 1224841; call rule not given here). In short, it runs like this:
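PGC/ERR cell line, 2,000 cells/well, pre-incubated 6 hours at 37 C, then exposed to compounds for 18 hours at 37 C; luciferase read with One-Glo luminescence after 30 min at room temperature.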

Nuclear receptor subfamily 1 group I member 3 (Homo sapiens), sequence (Q14994 whole entry, looked up): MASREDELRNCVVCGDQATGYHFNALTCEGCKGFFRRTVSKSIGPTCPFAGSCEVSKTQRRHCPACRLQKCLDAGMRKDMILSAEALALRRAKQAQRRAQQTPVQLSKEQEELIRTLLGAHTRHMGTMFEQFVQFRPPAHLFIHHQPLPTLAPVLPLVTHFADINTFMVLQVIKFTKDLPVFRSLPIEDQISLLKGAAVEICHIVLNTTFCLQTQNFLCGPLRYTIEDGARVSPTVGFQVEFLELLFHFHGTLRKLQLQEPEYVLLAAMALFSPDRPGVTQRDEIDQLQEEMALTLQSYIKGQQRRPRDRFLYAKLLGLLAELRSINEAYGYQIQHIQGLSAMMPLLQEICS
Thyrotropin receptor (Homo sapiens), sequence (P16473 whole entry, looked up): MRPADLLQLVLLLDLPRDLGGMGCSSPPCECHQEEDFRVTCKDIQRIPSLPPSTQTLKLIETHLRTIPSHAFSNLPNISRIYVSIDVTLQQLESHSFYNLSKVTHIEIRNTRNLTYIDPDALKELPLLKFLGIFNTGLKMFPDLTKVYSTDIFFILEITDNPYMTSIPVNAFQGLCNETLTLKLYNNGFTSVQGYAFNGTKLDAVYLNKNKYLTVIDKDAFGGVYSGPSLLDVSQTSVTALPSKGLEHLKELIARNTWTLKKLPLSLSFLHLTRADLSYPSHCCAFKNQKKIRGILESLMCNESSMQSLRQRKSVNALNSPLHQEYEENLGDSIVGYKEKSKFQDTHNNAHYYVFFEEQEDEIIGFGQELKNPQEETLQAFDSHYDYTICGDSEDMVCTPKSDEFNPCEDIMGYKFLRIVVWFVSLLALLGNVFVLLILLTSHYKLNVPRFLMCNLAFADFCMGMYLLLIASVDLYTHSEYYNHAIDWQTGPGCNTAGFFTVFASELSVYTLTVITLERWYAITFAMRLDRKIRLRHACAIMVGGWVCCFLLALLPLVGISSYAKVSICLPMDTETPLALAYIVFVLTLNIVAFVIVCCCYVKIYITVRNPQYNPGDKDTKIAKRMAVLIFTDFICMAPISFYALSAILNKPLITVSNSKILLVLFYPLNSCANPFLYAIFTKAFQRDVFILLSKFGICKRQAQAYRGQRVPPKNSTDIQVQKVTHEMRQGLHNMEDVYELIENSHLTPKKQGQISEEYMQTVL

Consider `O=C(N/N=C/c1ccccc1O)c1ccncc1`, for which the Potency result in [1], in experiment [2], in experiment [3], in experiment [4], in experiment [5] and in experiment [6] was “inactive” each time. The Potency result in experiment [7], in experiment [10], in experiment [11], in experiment [12], in [13] and in [14] was “inactive” each time. The Potency in experiment [8] is 11.9 µM (active). In addition, in experiment [9], the activity change, positive = activation is -42.8% [at 42.5 µM] (inactive).

Regarding `O=c1cc(-c2ccc(O)cc2)oc2cc(O)cc(O)c12`, the Potency is 55.2 µM (active) in experiment [15]; 24.7 µM (active) and 61.1 µM (active) in experiment [3]; “inactive and 43.6 µM (active)” in experiment [13]. Further, the Potency result in experiment [2], in experiment [10], in experiment [11] and in experiment [12] was “inactive” in each case.

`CCC(CN)=C(c1ccccc1)c1ccccc1`: the Potency entry in experiment [1], in experiment [2], in experiment [3], in [4], in experiment [6] and in [16] was “inactive” in each case. The Potency entry in experiment [17], in experiment [7], in experiment [10], in [18], in experiment [11] and in [12] was “inactive” throughout. The Potency result in experiment [13] and in [14] was “inactive” in each case.

Turning to `Cc1ccc(O)c2ncccc12`, the Potency was 11.9 µM (active) in [1], 13.3 µM (active) in experiment [2], 23.7 µM (active) in [4] and 18.8 µM (active) in experiment [8]. The Potency result in [3], in experiment [5], in experiment [6], in experiment [19], in [10] and in experiment [18] was “inactive” in each case. For the same molecule, the Potency result in [11], in experiment [12] and in experiment [14] was “inactive” throughout. Moreover, the activity change, positive = activation in [9] was -58.3% [at 42.5 µM] (inactive).

In the case of `CCCC/C=C/CCCCO`, the Potency entry in experiment [1], in [4], in experiment [6], in [19], in [16] and in [17] was “inactive” in each case. Further, the Potency result in [7], in experiment [10], in experiment [18], in experiment [11], in [12] and in [13] was “inactive” throughout. The Potency entry in experiment [14] is “inactive”.

Regarding `Nc1nc2ccccc2n1Cc1ccc(F)cc1`, the Potency result in experiment [2], in experiment [4], in [20], in experiment [5], in experiment [6] and in [16] was “inactive” throughout. For the same molecule, the Potency result in experiment [7], in experiment [10], in experiment [11], in experiment [12] and in experiment [13] was “inactive” each time. The Potency in experiment [3] was 15 µM (active). Also, the activity change, positive = activation in [9] was -28.8% [at 42.5 µM] (inactive).

As for `CCCCCCCCCCCCCCCS(=O)(=O)Oc1ccccc1`, the Potency entry in [1], in experiment [2], in experiment [3], in experiment [4], in [19] and in experiment [16] was “inactive” in each case. Also, the Potency entry in experiment [17], in experiment [7], in experiment [10], in experiment [18], in [11] and in experiment [12] was “inactive” in each case. For the same molecule, in [13], the Potency result was “inactive”.
